Reference: PubChem BioAssay AID449768 (Vanderbilt High Throughput Screening Facility, 2010)
Among all 110,000 compounds or so, about 1,400 (1.3%) were called active. Many of the other results were omitted from the sample, so actives are more common in it than they were. Values without a mark were called inactive.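 The calls were made as follows: active = Z score or B-score, a plate-position-corrected score, falls beyond the plate's 99.7% confidence bounds, in either direction; inactive = both scores lie inside the 99.7% bounds.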

Target: Sodium-dependent dopamine transporter (Homo sapiens) (UniProt Q01959)
Experiment: modulators of human DAT uptake with cocaine – cell-based, LLC-PK1 hDAT, [14C]-dopamine uptake, MLSMR, cocaine antagonist project, primary screen (AID 449768);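 also: scored against the spread of the other compound wells on the same plate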
Conditions: LLC-PK1 hDAT cells, [14C]-dopamine uptake with cocaine IC80; at 10 µM; actives deviate in either direction

Sequence of Sodium-dependent dopamine transporter (Homo sapiens) (Q01959 whole entry, looked up): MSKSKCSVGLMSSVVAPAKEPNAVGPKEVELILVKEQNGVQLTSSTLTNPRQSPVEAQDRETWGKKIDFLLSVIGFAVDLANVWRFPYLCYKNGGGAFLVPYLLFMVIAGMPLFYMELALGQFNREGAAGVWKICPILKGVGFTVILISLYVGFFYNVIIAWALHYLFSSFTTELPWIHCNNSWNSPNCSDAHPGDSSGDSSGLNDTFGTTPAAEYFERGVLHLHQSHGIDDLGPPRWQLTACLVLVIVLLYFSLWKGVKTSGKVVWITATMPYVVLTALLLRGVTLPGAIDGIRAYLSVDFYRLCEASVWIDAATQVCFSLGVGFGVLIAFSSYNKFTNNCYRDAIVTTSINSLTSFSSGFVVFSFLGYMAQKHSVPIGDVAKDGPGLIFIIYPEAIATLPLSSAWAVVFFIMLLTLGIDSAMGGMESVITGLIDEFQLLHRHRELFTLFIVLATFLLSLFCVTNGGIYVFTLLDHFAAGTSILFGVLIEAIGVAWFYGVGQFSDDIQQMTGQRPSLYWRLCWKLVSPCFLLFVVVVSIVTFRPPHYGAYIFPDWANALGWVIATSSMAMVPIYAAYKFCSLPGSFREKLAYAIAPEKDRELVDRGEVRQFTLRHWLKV

SMILES	B-score
CCOC(=O)c1ccc(N2C(=O)CC(N(C)Cc3ccccc3)C2=O)cc1 (stereo not given)	-0.402
C#CCOCCOCCOCCNc1nc(N2CCN(C(=O)[C@H](CCC(=O)O)n3cc(C(N)CO)nn3)CC2)nc(N2CCN(C(=O)[C@H](CCCCN)n3cc(C(N)[C@H](C)CC)nn3)CC2)n1 (stereo not given in full)	-0.0414
Cc1cc(C)n(-c2ccc(Cl)c(C(=O)O)n2)n1	-1.42
CCOC(=O)CNC(=O)CSc1nnc(COc2ccc(Cl)cc2)n1CC	0.0208
CCOC(=O)N1CCN(C(=O)c2ccc(S(=O)(=O)c3ccc(C)cc3)c(NC(C)=O)c2)CC1	-7.14 (active)
Cc1nc(SCC(=O)Nc2cc(C)on2)c2c(C)c(C)sc2n1	0.457
O=C(Cn1nnc(-c2ccccc2)n1)NCc1ccc2c(c1)OCO2	0.156
O=C(O)c1ccccc1NC(=S)NC(NC(=O)c1ccccc1[N+](=O)[O-])C(Cl)(Cl)Cl (stereo not given)	-2.89 (active)
Cc1ccc(OCC(=O)Nc2ccc(-c3nnc(-c4ccco4)o3)cc2)cc1	-0.0188
Cc1cc(C)cc(NC(=S)NCCc2c[nH]c3ccccc23)c1	2.31
O=C(O)CCSc1nnc(-c2ccccc2)n1-c1ccccc1	-0.0697
Oc1c(Cl)cc(Cl)c(Cl)c1Cc1c(O)c(Cl)cc(Cl)c1Cl	-5.94 (active)
CC(C)=CCc1c(O)c(CC=C(C)C)c2occ(-c3ccc(O)cc3)c(=O)c2c1O	1.79
CC(=O)NC(Cc1ccc(F)cc1)C(=O)O (stereo not given)	-0.111
CNC(=O)c1[nH]cnc1C(=O)N[C@@H](CC(C)C)C(=O)OC(C)(C)C	0.0376
Cc1ccc(S(=O)(=O)C(C#N)c2nc3ccccc3nc2N2CCCC2)cc1C (stereo not given)	1.69
COc1ccc(N2CCN(C(=O)CCc3nc(-c4ccc(C)cc4)no3)CC2)cc1	0.227
COC(=O)CNC(=O)c1ccccc1[N+](=O)[O-]	-0.561
COc1ccc(C#Cc2c(-c3ccc(OC)cc3)oc3ccc(-c4ccc5c(c4)OCO5)cc23)cc1	0.0246
COc1ccc(SCCN2CCN(CC(C)C)CCC2=O)cc1	-0.972
COc1ccc(C(CC(=O)N2CCN(c3ccccc3)CC2)c2c(O)cc(OC)cc2OC)cc1 (stereo not given)	1.37
O=C(CCCN1C(=O)c2cccc3cccc(c23)C1=O)N1CCN(Cc2ccc3c(c2)OCO3)CC1	3.8 (active)

SMILES	B-score
C=C1C2C[C@H](O)C(C)(C)[C@@]2(O)[C@H](O)C[C@]23C[C@@](C)(O)[C@H](CC[C@H]12)[C@H]3O (stereo not given in full)	-0.371
CC[C@H](C)[C@@H](C(=O)N1CCNCC1)n1cc([C@@H](N)Cc2ccc(O)cc2)nn1	0.00778
O=c1[nH]snc1-c1c(Cl)cccc1Cl	1.69
Cc1nc(-c2ccccc2)sc1C1(C)CC(c2cccnc2)=NO1 (stereo not given)	0.641
COc1ccc(NC(=O)c2ccc(OC)cc2)cc1	-1.02
COc1cc(C(=O)Nc2nccs2)cc(OC)c1OC	-0.0124
Cc1nc(C(=O)Nc2ccc(Cl)cc2)sc1C1(C)CC(c2ccccc2)=NO1 (stereo not given)	0.677
C=C1CCN([C@H](C(=O)NCc2cc(OC)c(OC)c(OC)c2)C(C)C)S(=O)(=O)c2ccccc21	1.09
CC(=O)c1sc(NC(=O)c2cccc3ccccc23)nc1C	1.43
CN1CCN(C(CNS(=O)(=O)c2cccs2)c2cccnc2)CC1 (stereo not given)	-0.00301
CCOC(=O)c1c(C2CC2)csc1NC(=O)CSCc1c(C)noc1C	0.395
COc1cccc(/C=N/NC(=O)c2cccc([N+](=O)[O-])c2)c1OS(=O)(=O)c1ccc(C)cc1	-0.0993
Cc1ccc(NC(=O)CCN2CCc3ccccc3C2)cc1	2.16 (active)
COC(=O)C(NC(=O)c1ccc(OC)cc1)(Nc1ncc(S(=O)(=O)c2ccc([N+](=O)[O-])cc2)s1)C(F)(F)F (stereo not given)	1.29
Cn1ccnc1-c1nnn(-c2ccc(F)cc2)n1	-0.732
CCN1C(=O)N[C@@H](CCc2ccccc2)C(C(=O)OC)=C1C	0.0945
CCn1c(SCC(=O)Nc2nc3ccc(OC)cc3s2)nnc1-c1ccoc1C	0.56
O=C1N[C@@H](Cc2ccccc2)C(=O)N2[C@@H]3N(S(=O)(=O)c4ccc(F)cc4)c4ccccc4[C@]3(Br)C[C@@H]12	1.04
CCOC(=O)c1[nH]c2ccc(OC)cc2c1NC(=O)N1CCOCC1	2.03
C[C@@H]1NC(=O)c2cc([N+](=O)[O-])cc(F)c2NCCC[C@@H](C(N)=O)NC(=O)[C@H](CC(N)=O)NC1=O	-0.649
COC(C[C@@H]1O[C@@H]1C(=O)[C@@H](C)OCc1ccccc1)OC	-1.68
C/C=C(/C)C(=O)O[C@@H]1c2cc3c(c4c2[C@@]2(CO4)C(=O)C(OC)=C(OC)C=C2C[C@@H](C)[C@H]1C)OCO3	-0.0544

SMILES	B-score
Cc1c(C(=O)N2CCOCC2)[nH]c2ccc(OCc3ccccc3)cc12	2.65 (active)
COC(=O)C1=C(C)Nc2ncnn2C1c1cccnc1 (stereo not given)	0.0386
O=S(=O)(c1cccc(-c2nnc(SC(F)F)n2-c2ccccc2)c1)N1CCCCC1	-7.23 (active)
CCc1ccc2ncc(C(=O)c3ccccc3)c(N3CCOCC3)c2c1	2.66 (active)
CCC(=O)Nc1cccc(C2=NOC3(C2)C[C@@H](C(N)=O)N(C(=O)c2cc([N+](=O)[O-])cc([N+](=O)[O-])c2C)C3)c1 (stereo not given in full)	-0.0284
C#CCCOC(=O)N1C2=NC(C(=O)OC)=C(C(=O)OC)[C@@H]3N(C)c4ccc(OC)cc4[C@]23C[C@H]1C(=O)OC	-0.658
C[C@H]1CC[C@]2(O[C@@H](CCO)C[C@@H](O)[C@@H]2O)O1	0.279
CCc1nnc(SCc2cccc(F)c2)nc1CC	-0.0254
CCOC(=O)c1sc(=S)n2c1[nH]c(=O)c1ccc(C(=O)OC)cc12	0.185
CCO[C@H]1OC(C(=O)N2CCN(Cc3ccccc3)CC2)=C[C@@H](c2cn(C(C)=O)c3ccccc23)[C@@H]1CCCO	-0.181
CCC(=O)NCCc1nc2ccccc2n1CC	-0.73
Cc1cc(C)n(-c2nnc(C)n2NC(=O)c2cccc(Cl)c2)n1	-8.7 (active)
COCCN1C(=O)N[C@@H](c2ccccc2)C(C(=O)OC)=C1C	-0.275
CCN(CC)C(=O)CSc1ncnc2c1cnn2-c1ccccc1	3.2 (active)
Cc1ccc(Cn2c(NC(=O)c3ccco3)nc3ccccc32)cc1	-0.191
COP1(=O)C[C@@H](O)[C@@H](O)[C@@H](COCc2ccccc2)O1 (stereo not given in full)	-0.427
CC(=O)Nc1nonc1-c1nc2ccccc2n1Cc1ccccn1	3.49 (active)
COC(=O)COc1cccc2c(=O)n(CC(=O)NCCc3ccc(OC)c(OC)c3)ccc12	-1.43
C#CCO[C@@H]1C[C@H](n2cnc3c(=O)[nH]c(NC(=O)C(C)C)nc32)O[C@@H]1CO	0.438
COC(=O)c1ccc(NC(=O)C23CC4CC(C2)CC(n2cnc(Cl)n2)(C4)C3)cc1	-1.17
CC(=O)Nc1sc2c(c1C(c1cccc(F)c1)N1CCN(CCO)CC1)CCCC2 (stereo not given)	0.298
CCOC(=O)c1ccc(NC(=O)c2c(NCc3ccccc3)[nH]c(=O)[nH]c2=O)cc1	-0.0313

SMILES	B-score
COc1ccc(S(=O)(=O)N2CCC(C(=O)N3CCc4ccccc4C3)CC2)cc1OC	0.19
O=C(Nc1ccccc1F)c1cc(S(=O)(=O)N2CCCCC2)cs1	0.695
COC(=O)Nc1c(C)n(C)n(-c2ccccc2)c1=O	0.348
CCSc1nc2c(c(=O)[nH]1)C(c1cccnc1)C(C(=O)OC(C)C)=C(C)N2 (stereo not given)	2.12 (active)
Cc1ccccc1NC(=O)c1cc(S(=O)(=O)N2CCOCC2)cs1	-3.41 (active)
COc1ccccc1C1=CC(=O)CCC1	-0.483
Cc1ncn(C23CC4CC(CC(O)(C4)C2)C3)n1	-8.14 (active)
C=CCOC(=O)C1=C[C@H](c2ccc(Br)cc2)C[C@H](OCCCCO)O1	-0.239
CC(=O)N[C@H]1[C@H]([C@H](O)[C@H](O)CO)OC(C(=O)O)=C[C@@H]1O	0.169
CCCCCC(=O)Nc1ccc2oc(-c3ccncc3)nc2c1	1.15
O=C(Cn1cnc2c(nnn2Cc2ccc(F)cc2)c1=O)NCc1ccc2c(c1)OCO2	-8.17 (active)
CCC1(CC)C(=O)C2=C3C1[C@H](C(=O)OC)C=C(C(=O)OC)C[C@H]3[C@H]1C(=O)N(Cc3ccccc3)C(=O)[C@H]1[C@H]2C (stereo not given in full)	0.0892
CC(C)(C)Oc1ccccc1Nc1nc(NCCO)nc(N2CCCC2)n1	1.65
CCOc1ccc(-c2nnn(CC(=O)N3CCN(c4ccc(OC)cc4)CC3)n2)cc1OCC	-0.869
Cc1ccc(N2CCN(S(=O)(=O)c3ccc(F)cc3)CC2)c(C)c1	0.000185
O=C(c1ccccc1)c1cc(-c2ccccn2)c(N2CCOCC2)s1	1.13
O=C(Nc1ccon1)c1cccc(Cl)c1	0.0619
Cc1ccc(OCC(=O)Nc2ccc(-c3nc4ncccc4o3)cc2)cc1	-8.77 (active)
O=[N+]([O-])c1ccccc1NCc1ccc(Cl)cc1	-0.347
